# From PubChem BioAssay AID624354 (Sanford-Burnham Center for Chemical Genomics, 2012)
# Screen size: about 360,000 compounds; about 3,800 (1.1%) were called active.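 How the source made its calls: active means compounds causing at least 50% loss of cell viability in the single-dose screen, relative to plate controls; inactive means the rest.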 This excerpt belongs to a sample that is enriched for actives.
# Test: TRAIL-exposed caspase-8 expressing cell killing – NB7+C8 cells, ATPlite luminescence, TRAIL sensitizer project, primary screen (AID 624354)
# Details: at 10 µM, stronger effect = higher value
row,SMILES,"inhibition (viability loss, TRAIL sensitization)"
1,CCOc1ccccc1/C=N/Nc1nc2ccccc2o1,-8.7% (inactive)
2,CC(=O)Nc1ccc(C(=O)N(C2=NC(C)CS2)c2ccc(Cl)cc2)cc1 (stereo unspecified),0.911% (inactive)
3,N#Cc1c(-c2cccs2)nc(SCC(=O)c2ccc(Br)cc2)[nH]c1=O,-12.9% (inactive)
4,Cc1cccc(N2Cc3ccccc3C2=NC(=O)c2ccc(Cl)nc2)c1,4.62% (inactive)
5,COc1ccc(C(=O)/C=C/Nc2ccccn2)cc1,73.3% (active)
6,COc1ccc(C2c3c(C)nn(-c4ccccc4)c3NC(=O)N2c2ccccc2)cc1 (stereo unspecified),-5.29% (inactive)
7,O=C(C(Cc1ccccc1)n1cccc1)N1CCN(C2CCCCC2)CC1 (stereo unspecified),1.84% (inactive)
8,FC(F)(F)Oc1ccc(-c2cn3cccnc3n2)cc1,34.5% (inactive)
9,O=[N+]([O-])c1cccc(C=NN=Cc2ccccc2O)c1,11% (inactive)
10,COc1ccc2occ(C(=O)c3ccc(N=C(C)N(C)C)cc3)c2c1,10.5% (inactive)
11,COCCN(C(=O)c1ccco1)c1nnc(-c2ccc(OC)cc2)s1,15.7% (inactive)
12,O=C1CSC(c2ccc(Cl)cc2)N1 (stereo unspecified),0.721% (inactive)
13,COC(=O)C1=C[C@@H](C(=O)OC)[C@@H]2C3=C(C(=O)[C@]2(C)NC(=O)c2ccccc2)[C@H](C)n2c(=O)n(C)c(=O)n2[C@@H]3C1,-3.47% (inactive)
14,COc1ccc2cc(CCl)c(Cl)nc2c1,-1.84% (inactive)
15,CCn1cc(C(=O)NCC(=O)NC(C)(C)CO)c(=O)c2cc3c(cc21)OCO3,-16.5% (inactive)
16,CN(C)C1=NC[C@H](Cc2ccccc2)N1CCc1ccc(F)cc1,6.59% (inactive)
17,CCN(CC)CCCC(C)n1c2nc(=O)[nH]c(=O)c-2nc2cc(Cl)ccc21 (stereo unspecified),48.4% (active)
18,CC(=O)CSc1nnc(CSc2ncccn2)n1C1CCCCC1,-3.63% (inactive)
19,CN(c1ccc2nc3ccccc3c(=O)n2n1)C1CCCCC1,91.9% (active)
20,COc1cccc2cc(/C(C)=N/NC(=O)c3ccco3)oc12,4.04% (inactive)
21,O=C(CCl)Nc1ccc(Sc2ccc(NC(=O)CCl)cc2)cc1,51.1% (active)

row,SMILES,"inhibition (viability loss, TRAIL sensitization)"
1,CCOc1ccc(C(C)=O)cc1COC(=O)c1cnc(Cl)c(Cl)c1,64.1% (active)
2,N#Cc1ccccc1NC(=O)c1ccc2c(c1)OCO2,0.697% (inactive)
3,NC(=O)COc1ccc(/C=N/NC(=O)C2CCCN2S(=O)(=O)c2ccc(Cl)cc2)cc1 (stereo unspecified),-8.47% (inactive)
4,COc1ccc(/C=C/CN2CCN(Cc3ccc(C)cc3)C(CCO)C2)cc1 (stereo unspecified),-0.778% (inactive)
5,OC1CN=C2Sc3ccccc3N2C1 (stereo unspecified),-13.7% (inactive)
6,COCCN(C(=O)CSCc1ccc(C)cc1)c1c(N)n(CC(C)C)c(=O)[nH]c1=O,-0.426% (inactive)
7,COc1ccc([N+](=O)[O-])cc1NC(=O)C(C)OC(=O)C1c2ccccc2Oc2ccccc21 (stereo unspecified),5.23% (inactive)
8,Cn1c(NN)nc2sc3c(c2c1=O)CCC3,-10.7% (inactive)
9,O=[N+]([O-])c1ccc2oc(-c3cccc(O)c3)nc2c1,24.5% (inactive)
10,CC(C)n1cnc2c(NCc3ccccc3)cc(OCC3CCN(C)CC3)cc21,54.6% (active)
11,O=C(c1cc2c(s1)CCC2)N1CCN(c2ccccc2)CC1,-1.76% (inactive)
12,COc1ccc2sc(-c3ccc(S(C)(=O)=O)cc3)c(C#Cc3cncn3C)c2c1,54.7% (active)
13,Cc1cnc(NC(=O)c2ccccn2)s1,56% (active)
14,CCN(CC)CCN(C)C(c1ccnc2ccccc12)c1nnnn1-c1ccc2c(c1)OCCO2 (stereo unspecified),-12.3% (inactive)
15,COc1ccc(C(=O)Nc2ccc(-n3nncc3C(C)(C)C)cc2)cc1,-20.3% (inactive)
16,COc1ccc(-c2noc(CNC(=O)C(C)Oc3ccccc3)n2)cc1 (stereo unspecified),-4.7% (inactive)
17,CN(C)c1cccc(NC(=O)c2ccc(-c3ccc(F)c(F)c3)c3ccoc23)c1,20.1% (inactive)
18,Cc1nc2cc(S(=O)(=O)C(F)(F)F)ccc2s1,15.9% (inactive)
19,COc1cc2c(cc1OC)C(C)N(S(=O)(=O)c1cnc(Cl)c(Cl)c1)CC2 (stereo unspecified),75.2% (active)
20,COc1ccccc1NC1=NC(c2ccc(Cl)cc2)N=C(N)N1 (stereo unspecified),-3.71% (inactive)
21,CCC(=O)Nc1nnc(S(=O)(=O)N2CCCc3ccccc32)s1,18.7% (inactive)

row,SMILES,"inhibition (viability loss, TRAIL sensitization)"
1,CCCCOC(=O)CNc1nnc(SCC(=O)OCC)[nH]c1=O,6.83% (inactive)
2,CN(Cc1cccs1)C(=O)CN1C(=O)c2ccccc2S1(=O)=O,-16.6% (inactive)
3,O=C(NCCO)C(=O)NCC(c1ccc2c(c1)OCO2)N1CCN(c2ccc(F)cc2)CC1 (stereo unspecified),-13% (inactive)
4,CCCCc1nc(NCc2ccccc2)c(C#N)c2c1CCCC2,4.11% (inactive)
5,CCCCc1cc(=O)oc2cc(C)cc(OCc3nn[nH]n3)c12,10.2% (inactive)
6,CCOC(=O)N1CCN(S(=O)(=O)c2ccc(C(=O)Nc3ccc(F)cc3F)cc2)CC1,4.58% (inactive)
7,COc1ccc(C(=O)CCC(=O)Nc2cccnc2)c(OC)c1,7.09% (inactive)
8,FC(F)(F)c1ccc2nnc(-c3c(Cl)cccc3Cl)n2c1,24.4% (inactive)
9,CCc1ccc(-c2cc3c(=O)n(CC(=O)NCCCN4CCN(Cc5ccccc5)CC4)nc(C)n3n2)cc1,57.1% (active)
10,O=[N+]([O-])c1c(NCCO)cc(Sc2nc3ccccc3s2)c2nonc12,20.4% (inactive)
11,O=C(Nc1nc2ccccc2s1)c1ccc2c(c1)OCO2,74.6% (active)
12,COc1cc(-c2nc(S(=O)(=O)c3ccc(Cl)cc3)c(N(C)C)o2)cc(OC)c1OC,-2.14% (inactive)
13,CN(CC(=O)Nc1cccc(F)c1)C(=O)C1CC(=O)N(CCc2ccccc2)C1 (stereo unspecified),0.466% (inactive)
14,Nc1nc(NC(=O)/C=C/c2ccccc2)nn1-c1ccccc1,15% (inactive)
15,COc1ccc(S(=O)(=O)N2CCCC(C(=O)NCCCn3ccnc3)C2)cc1OC (stereo unspecified),-12.7% (inactive)
16,C=CCOc1ccc(/C=C2\SC(=S)N(CCC(=O)O)C2=O)cc1,56.9% (active)
17,Oc1ccc(/C=N/Nc2nc(-c3ccccc3F)nc3ccccc23)c(O)c1,60.2% (active)
18,Cc1cnc(NC(=O)Cn2cnc3c2c(=O)n(C)c(=O)n3C)s1,-2.16% (inactive)
19,C[C@H](NC(=O)C1CC(=O)N(c2ccc3c(c2)OCCO3)C1)C(=O)N1CCC(C(=O)O)CC1 (stereo partly specified),-9.83% (inactive)
